We go through 10 compounds from PubChem BioAssay.

Usually inhibition stands for the change of the read-out against control, counted positive when it falls.

“And” between values parts separate entries of the source, which are not always exact repeats. Equal entries are not always repeated. The source made the active and inactive calls.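 The calls were made as follows, unless noted: active = inhibition at or above 50% relative to wild type and mutant plate controls; inactive = inhibition below 50%.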

Assay [1] in a line: inhibitors of TNFa-induced NFkB p65 translocation, primary screen, imaging, HUVEC, MLSMR starter and 10KST1 sets (AID 438;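 active = inhibition above 20% together with a positive visual image hit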;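 also: compound added about 3h40 before a 20 min TNFalpha stimulation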;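 as to inhibition: signal is the nuclear over cytoplasmic p65 intensity ratio per well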). The settings on record: HUVEC TNFa-induced p65 nuclear translocation; cell count: measured here: nuclei count (cytotoxicity indicator), at 2.08 µM; inhibition: at 2 µM, stronger effect = higher value, 0% TNFa-plus-vehicle, 100% no-TNFa wells.
A short description of assay [2]: reduction of polyQ htt aggregates in cells – imaging, exon1htt(103Q)mCFP cells, high-content imaging, primary screen (AID 483;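 active = visual image review flags a hit and inhibition of aggregation exceeds 20%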;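 also: compound exposure lasted 3 days before fixation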;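 as to nuclei count: percent of the per-plate median nuclei count of sample wells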). Particulars: exon1htt(103Q)mCFP cell line, aggregate imaging, at 2 µM; inhibition of aggregation: stronger effect = higher value; nuclei count: measured here: cell count, toxicity.
A short description of assay [3]: endothelial E-selectin expression blockers – imaging, HUVEC, immunofluorescence, MLSMR starter and 10KST1 sets, primary screen (AID 487;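 active = visually confirmed hit in the image check and inhibition above 20%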;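 as to inhibition: signal is fraction of cell area covered by stained E-selectin grains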;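 as to nuclei count: 100% = median nuclei count of all wells on the same plate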). Particulars: HUVEC TNFalpha-induced E-selectin immunofluorescence imaging, at 2 µM; inhibition: stronger effect = higher value; nuclei count: measured here: cell number, toxicity.
Assay [4] can be described thus: Primary imaging screen for DUSP6 inhibitors that restore phospho-Erk in transfected HeLa cells, chemical complementation (AID 609;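 active = compounds giving at least 50% inhibition in the cell-based MKP-3 phosphatase rescue imaging test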;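 as to inhibition: phospho-Erk level distribution per well compared with pooled transfected vehicle control wells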). The settings on record: HeLa MKP-3 transfected, phospho-Erk imaging KS statistic, at 10 µM, cells stimulated with TPA for 15 min.
The target of assay [5] is Dual specificity protein phosphatase 6 (Homo sapiens) (UniProt Q16828). The description is as above. The settings on record: HeLa MKP-3 transfected, phospho-Erk imaging KS statistic; at 10 µM; stronger effect = higher value; cells stimulated with TPA for 15 min.
Chain of Dual specificity protein phosphatase 6 (Homo sapiens) (Q16828 whole entry, looked up): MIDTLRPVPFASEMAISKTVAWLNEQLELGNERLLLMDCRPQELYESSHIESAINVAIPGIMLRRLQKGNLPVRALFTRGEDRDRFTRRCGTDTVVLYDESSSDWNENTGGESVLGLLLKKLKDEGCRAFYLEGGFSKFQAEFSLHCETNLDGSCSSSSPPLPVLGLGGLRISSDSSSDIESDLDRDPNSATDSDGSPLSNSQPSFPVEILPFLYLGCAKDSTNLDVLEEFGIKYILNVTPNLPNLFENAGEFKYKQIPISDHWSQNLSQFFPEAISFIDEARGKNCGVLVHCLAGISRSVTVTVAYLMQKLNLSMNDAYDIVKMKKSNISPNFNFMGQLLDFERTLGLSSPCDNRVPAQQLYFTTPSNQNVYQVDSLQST
Assay [6] deals with Voltage-gated potassium channel subunit beta-2 (Rattus norvegicus) (UniProt P62483). As to the kind of experiment: inhibitors of rat Kvbeta2 reductase activity – biochemical, NADPH fluorescence, primary screen (AID 622;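 active = fluorescence slope higher than the sample average by over 3 SD, cut at about -0.22 in these data, passing the limit was not always enough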;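 also: slope of raw intensity against log time taken from 70 to 1610 s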). The settings on record: recombinant KvBeta, 4-cyanobenzaldehyde reduction, at 10 µM, stronger effect = higher value.
Chain of Voltage-gated potassium channel subunit beta-2 (Rattus norvegicus) (P62483 whole entry, looked up): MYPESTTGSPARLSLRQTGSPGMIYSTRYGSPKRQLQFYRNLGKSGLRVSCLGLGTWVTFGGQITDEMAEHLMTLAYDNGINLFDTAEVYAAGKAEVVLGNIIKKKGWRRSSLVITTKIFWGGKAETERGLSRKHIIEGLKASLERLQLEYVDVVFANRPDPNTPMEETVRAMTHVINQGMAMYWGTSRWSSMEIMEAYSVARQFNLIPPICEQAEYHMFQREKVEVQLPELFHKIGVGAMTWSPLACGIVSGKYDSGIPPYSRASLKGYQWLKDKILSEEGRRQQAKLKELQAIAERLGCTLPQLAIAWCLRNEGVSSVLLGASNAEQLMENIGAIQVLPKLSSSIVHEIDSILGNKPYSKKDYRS
The target is the same in assay [7]. As to the kind of experiment: enhancers of rat Kvbeta2 NADPH turnover – biochemical, NADPH fluorescence, primary screen (AID 623;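 active = NADPH fluorescence slope more negative than the mean of all samples by about 3 SD, 99.7% confidence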;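 also: fluorescence intensity change per second fitted from 20 to 320 s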). Particulars: Recombinant KvBeta, NADPH fluorescence decrease slope, 10 min; at 10 µM; stronger effect = lower value.
The target of assay [8] is Alpha-2C adrenergic receptor (Homo sapiens) (UniProt P18825). The experiment in a line: compounds altering alpha2C-coupled GIRK flux – cell-based, HEK293 alpha2C/GIRK1/2, thallium flux, primary screen (AID 624;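 active = fluorescence slope after compound addition differing from the mean of all screened samples at 99.7% confidence, in either direction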;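 also: slope of fluorescence ratio to pre-addition baseline per second over 15 to 24 s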). The settings on record: thallium flux BTC fluorescence, at 10 µM, actives lie on both sides.
Chain of Alpha-2C adrenergic receptor (Homo sapiens) (P18825 whole entry, looked up): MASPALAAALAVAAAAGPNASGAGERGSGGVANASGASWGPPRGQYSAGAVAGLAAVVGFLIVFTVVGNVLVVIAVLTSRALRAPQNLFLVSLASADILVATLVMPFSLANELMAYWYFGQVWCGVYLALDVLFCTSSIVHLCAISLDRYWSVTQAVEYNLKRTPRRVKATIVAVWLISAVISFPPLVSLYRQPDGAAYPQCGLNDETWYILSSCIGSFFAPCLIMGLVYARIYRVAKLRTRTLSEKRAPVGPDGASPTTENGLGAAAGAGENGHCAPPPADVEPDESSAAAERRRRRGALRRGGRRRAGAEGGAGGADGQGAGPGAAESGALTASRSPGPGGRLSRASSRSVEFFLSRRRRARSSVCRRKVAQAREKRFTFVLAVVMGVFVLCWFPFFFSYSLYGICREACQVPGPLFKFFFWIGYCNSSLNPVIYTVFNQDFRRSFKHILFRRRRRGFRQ
Assay [9] can be described thus: inhibitors of larval lipid processing in zebrafish, primary screen, whole organism, PED6 fluorescence, gall bladder and intestine (AID 686;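 active = a full or partial loss of lipid-probe fluorescence in the fish gall bladder, intestine or both, judged by eye; inactive = no fluorescence loss, or compound toxic to the fish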;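 also: larvae 5 to 7 days old with five fish per well; signal comes from phospholipase A2 cleavage of quenched PED6 carried via bile; overnight exposure to compound and PED6 before scoring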). Particulars: Zebrafish larvae PED6 lipid processing, fluorescence scoring; screened at 20 µM (by protocol).
The nature of assay [10]: loss of swimming-algae plug formation – whole organism, Chlamydomonas reinhardtii, WT vs cilia-less mutant, absorbance, 96-well, primary screen (AID 463189).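 Also: 0% = wild type cc124 cells in DMSO and 100% = ciliumless bld1 mutant cells.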 Particulars: Chlamydomonas reinhardtii gravitaxis, OD600 absorbance, 2 days; at 10 µM; stronger effect = higher value.
Assay [11] is described as follows: blockers of RIG-like receptor reporter activation – cell-based, Sendai virus stimulus, luciferase, 10K MLSCN set, TLR/RLR signaling modifier project, primary screen (AID 602276;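 active = inhibition at or above 50% at 10 µM; inactive = inhibition below 50%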;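 also: firefly luciferase from ISG56 promoter only with Renilla not read in this screen; 0% = Sendai virus plus DMSO and 100% = medium plus DMSO without virus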). The settings on record: HEK293 RL24 IRF3 luciferase reporter, at 10 µM, stronger effect = higher value. Background: In a reporter assay the amount or activity of a reporter protein is the signal.
The nature of assay [12]: TLR3 IRF3 reporter activation blockers – cell-based, poly I:C stimulus, luciferase, 10K MLSCN set, primary screen (AID 602277;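 active = inhibition of the reporter signal at or above 50%; inactive = inhibition below 50%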). Particulars: HEK293-TLR3 RL24 IRF3 luciferase reporter, at 10 µM, stronger effect = higher value.
Setting [13] is: measured here: cell density z-score.
Setting [14] is: measured here: nuclear c-Myc green intensity z-score.
The mark [15] stands for this setting: measured here: nuclear pErk red intensity z-score, stronger effect = higher value.

On to `CN1CCC(=C2c3ccccc3C=Cc3ccccc32)CC1`, for which the cell count in assay [1] stood at 599. Also, the inhibition in assay [1] was -6% (inactive); in [3], -80% (inactive); in assay [5] it was 9.37% (inactive); in assay [10], 12% (inactive) and 38.6% (inactive); in assay [11], 18.4% (inactive); in [12] it was 46.7% (inactive). Further, the inhibition of aggregation in assay [2] is -5.2% (inactive). Besides, the results for the nuclei count in assay [2] and in assay [3] were 104% and 131%, respectively. The z-score in assay [4] (setting [13]) was 0.654; in assay [4] (setting [14]), 1.45; in assay [4] (setting [15]), -1.1. Moreover, in [6], the fluorescence slope is -0.438 (inactive). The NADPH fluorescence slope in assay [7] is -6.6e-05 (inactive). The slope in assay [8] was 0.00408 (inactive). The outcome in [9] is “inactive; toxic”.

Consider `c1cncc(-c2nnc3sc(-c4ccco4)nn23)c1`, for which the cell count in [1] was 535. In addition, the inhibition is 0.4% (inactive) in [1]; -81.8% (inactive) in [3]; -2.47% (inactive) in [5]; 1.41% (inactive) in assay [10]; 13.2% (inactive) in assay [11]; -2.28% (inactive) in assay [12]. The inhibition of aggregation in assay [2] was 3.4% (inactive). Besides, the nuclei count in assay [2] was 94.2%; in assay [3], 105%. The z-score in assay [4] (setting [13]) is 0.315; in [4] (setting [14]), -1.33; in assay [4] (setting [15]) it was 1.09. The fluorescence slope in assay [6] is -0.476 (inactive). In addition, the NADPH fluorescence slope in [7] is -8.1e-06 (inactive). Further, in assay [8], the slope was 0.00677 (inactive). Also, the compound was classed as inactive in assay [9].

With `COc1ccc(C(=O)Nc2cccnc2)cc1C(=O)Nc1cccnc1`, the cell count in assay [1] is 654. In addition, the inhibition is 4.4% (inactive) in [1]; -4.7% (inactive) in assay [3]; 23.4% (inactive) in assay [5]; -3.27% (inactive) in [10]; 11.5% (inactive) in assay [11]; 36% (inactive) in assay [12]. In addition, in assay [2], the inhibition of aggregation was -4.7% (inactive). In addition, the nuclei count in assay [2] was determined as 101%; in [3], 72.8%. Also, the z-score in [4] (setting [13]) was 0.737; in assay [4] (setting [14]) it was -0.175; in assay [4] (setting [15]) it was -0.517. The fluorescence slope in assay [6] was -0.448 (inactive). Besides, the NADPH fluorescence slope in assay [7] was -4.6e-05 (inactive). In addition, in assay [8], the slope was 0.00454 (inactive). The outcome in [9] was inactive.

As to `NC(=O)c1cc(-c2ccccc2)nc(Oc2ccccc2)n1`, in [1], the cell count is 472. Further, the inhibition was -18.1% (inactive) in assay [1]; -13.2% (inactive) in assay [3]; 6.51% (inactive) in assay [5]; -1.45% (inactive) in [10]; 13.4% (inactive) in [11]; 1.65% (inactive) in [12]. In [2], the inhibition of aggregation is 8.5% (inactive). The results for the nuclei count in assay [2] and in assay [3] were 99% and 109%, respectively. Besides, the z-score was -0.736 in assay [4] (setting [13]), -0.523 in [4] (setting [14]) and 0.468 in [4] (setting [15]). Besides, the fluorescence slope in assay [6] was -0.53 (inactive). Moreover, the NADPH fluorescence slope in assay [7] is -8.3e-05 (inactive). Moreover, the slope in assay [8] was 0.00808 (inactive). Also, the outcome in [9] was inactive.

Take `COC(=O)c1ccc(C2NC(C(=O)O)CS2)cc1` (stereo not given): the cell count in assay [1] was 652. The inhibition in assay [1] was -14.6% (inactive); in assay [3], -8.7% (inactive); in [5], -9.66% (inactive); in assay [10] it was 5.15% (inactive); in assay [11] it was 14.2% (inactive); in assay [12], 18.9% (inactive). The inhibition of aggregation in [2] was 3.9% (inactive). Further, the nuclei count in assay [2] came to 107%; in assay [3] it was 139%. Besides, the figures for the z-score in assay [4] (setting [13]), in assay [4] (setting [14]) and in assay [4] (setting [15]) were -0.228, -1.99 and -1.57, respectively. Besides, in assay [6], the fluorescence slope was -0.4 (inactive). The NADPH fluorescence slope in [7] is -2.2e-05 (inactive). The slope in assay [8] is 0.00581 (inactive). In assay [9], the result was inactive.

As for `CC1CCc2cc(F)cc3c(O)c(C(=O)NCC4CCCO4)c(=O)n1c23` (stereo not given), in [1], the cell count amounted to 553. In addition, the inhibition is 2.6% (inactive) in [1]; -28.6% (inactive) in assay [3]; -8.76% (inactive) in assay [5]; 11.8% (inactive) in [10]; 4.8% (inactive) in assay [11]; 8.44% (inactive) in [12]. For the same compound, in assay [2], the inhibition of aggregation was 1.2% (inactive). The figures for the nuclei count in assay [2] and in [3] were 83.8% and 134%, respectively. Also, the results for the z-score in assay [4] (setting [13]), in [4] (setting [14]) and in assay [4] (setting [15]) were -0.0424, -0.796 and -0.351, respectively. In addition, the fluorescence slope in assay [6] is -0.395 (inactive). Also, the NADPH fluorescence slope in assay [7] is 1.7e-06 (inactive). Besides, the slope in assay [8] was 0.0054 (inactive). Moreover, the compound was called inactive in [9].

`C[C@]12CC[C@@H]3c4ccc(OC(=O)c5ccccc5)cc4CC[C@H]3[C@@H]1CC[C@@H]2O`: the cell count in assay [1] worked out at 623. Besides, the inhibition was 1.2% (inactive) in assay [1]; -112% (inactive) in assay [3]; -6.41% (inactive) in assay [5]; 5.46% (inactive) in assay [10]; 7.4% (inactive) in assay [11]; 33.1% (inactive) in [12]. Besides, in [2], the inhibition of aggregation was -35.3% (inactive). The results for the nuclei count in [2] and in assay [3] were 31.5% and 133%, respectively. In addition, the results for the z-score in assay [4] (setting [13]), in assay [4] (setting [14]) and in assay [4] (setting [15]) were -1.91, 0.276 and -1.27, respectively. The fluorescence slope in [6] was -0.467 (inactive). Further, the NADPH fluorescence slope in [7] is -8.1e-05 (inactive). Also, the slope in assay [8] was 0.00784 (inactive). For the same compound, in assay [9], the compound was classed as inactive.

Regarding `CCCN(CCC)C(=O)C(CCC(=O)O)NC(=O)c1ccccc1` (stereo not given), the cell count in [1] turned out to be 589. Further, the inhibition is -1.1% (inactive) in assay [1]; -37.3% (inactive) in assay [3]; 5.79% (inactive) in [5]; 5.36% (inactive) and -10.6% (inactive) in assay [10]; 11.3% (inactive) in assay [11]; 28% (inactive) in [12]. Further, in assay [2], the inhibition of aggregation is 11.8% (inactive). For the same compound, the nuclei count in assay [2] was determined as 92.5%; in assay [3], 118%. Also, the z-score is -1.75 in assay [4] (setting [13]), 0.853 in assay [4] (setting [14]) and -0.876 in assay [4] (setting [15]). Also, in [6], the fluorescence slope is -0.461 (inactive). Besides, the NADPH fluorescence slope in assay [7] was -3.2e-05 (inactive). Further, in assay [8], the slope is 0.00459 (inactive). For the same compound, the compound was classed as inactive in [9].

Regarding `CCCCC[C@H](O)/C=C/[C@H]1C=CC(=O)[C@@H]1C/C=C\CCCC(=O)O`, the cell count in assay [1] was 543. Besides, the inhibition was -11.1% (inactive) in [1]; -33.9% (inactive) in assay [3]; 7.39% (inactive) in assay [5]; 5.58% (inactive) in [10]; -2.27% (inactive) in assay [11]; 25% (inactive) in assay [12]. Besides, the inhibition of aggregation in assay [2] was 16% (inactive). Also, the nuclei count in [2] turned out to be 84.8%; in assay [3] it was 110%. Moreover, the z-score was 1.78 in assay [4] (setting [13]), -0.725 in assay [4] (setting [14]) and -0.854 in assay [4] (setting [15]). For the same compound, the fluorescence slope in [6] was -0.458 (inactive). The NADPH fluorescence slope in [7] is -5.4e-05 (inactive). Moreover, the slope in assay [8] is 0.00837 (inactive). Moreover, the compound was classed as inactive in assay [9].

Turning to `O=C(COc1ccccc1)Nc1ccc(-c2nnc(-c3ccco3)o2)cc1`, in assay [1], the cell count stood at 458. Moreover, the inhibition in assay [1] is -4.3% (inactive); in [3] it was -252% (inactive); in assay [5], 3.97% (inactive); in assay [10], -15.4% (inactive); in assay [11], -55.4% (inactive); in assay [12], -103% (inactive). Also, the inhibition of aggregation in [2] is 7.5% (inactive). In addition, the nuclei count stood at 101% in [2] and 102% in [3]. For the same compound, the z-score in assay [4] (setting [13]) is -2.58; in assay [4] (setting [14]), 1.43; in assay [4] (setting [15]), -0.658. For the same compound, in [6], the fluorescence slope is -0.499 (inactive). Moreover, the NADPH fluorescence slope in assay [7] is -2.1e-05 (inactive). In addition, the slope in [8] was 0.00796 (inactive). Also, the compound was classed as inactive in [9].
